Screens (PubChem BioAssay)
In the library only some 5.7% were active in any assay of this set; here they are far more common.
KB-V1 MDR tox: kills drug-selected multidrug resistant KB-V1 cells. Potency, µM (titrated, usually from 46.1 µM), hits mostly cytotoxic. KB-V1 MDR cells viability, CellTiter-Glo, 72 h. AID 1347076. 400,000 tested, 3.4% active; further: nearly all actives have a fitted effect of over 60% in size
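KB-V1 cells (P-gp-expressing MDR subline of KB-3-1) in phenol-red-free DMEM with 10% FBS were exposed to library compounds over a concentration series for 72 h at 37 degrees C. Viability read by CellTiter-Glo luminescence; concentration-effect curves fitted after normalization.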
HT1080-NT tox: kills 2HG-producing HT-1080-NT fibrosarcoma cells. HT-1080-NT fibrosarcoma viability, CellTiter-Glo ATP luminescence, 48 h. Potency, µM (top dose mostly 46.1 µM), inactives show at the top dose activity, negative = less viability, usual class: cytotoxic. 360,000 tested, 1.6% active;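 further: NT is the 2HG producing partner of a matched IDH1 knockdown line; 0% = DMSO-treated cells and -100% = media-only wells without cells; nearly all actives have a fitted effect of over 55% in size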
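HT-1080-NT; 750 cells/well; 5% FBS RPMI; 48 h compound, 37 degrees C; CellTiter-Glo luminescence; curve fitting and curve-class assignment.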
HT1080 IDH1KD tx: toxicity to HT-1080 IDH1 knockdown cells (counter line) | Potency, µM (top dose mostly 46.1 µM), for the others: top-dose activity, negative = toxicity, hits mostly cytotoxic | HT-1080 IDH1 knockdown viability, ATP luminescence, 48 h | 360,000 tested, 2% active;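 further: 0% = DMSO wells and -100% = cell-free medium wells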
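In this qHTS, HT-1080 cells depleted of IDH1 are exposed for 48 h at 37 °C to compound titrations. Toxicity is scored from CellTiter-Glo luminescence, with DMSO as full viability and medium alone as none.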
KB-3-1 cytotox: KB-3-1 parental cell cytotoxicity | 400,000 tested, 1.4% active | Potency, µM (top dose mostly 46.1 µM), usual class: cytotoxic | KB-3-1 viability, CellTiter-Glo ATP luminescence, 72 h; further: nearly all actives have a fitted effect of over 60% in size
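Luminescent ATP read-out (CellTiter-Glo) measures survival of drug-naive KB-3-1 cells after 72 h compound exposure at 37 °C. Titration series was screened from lowest to highest concentration, with DMSO vehicle plates as background controls.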
An asterisk follows results filed as active; i = inactive; ? = inconclusive; . = not tested or not shown; ! = a repeat was not active; [ ] = dose if it differs, or a comment. The call rests on the fitted dose curve; in most records, active means well fitted curve in the direction sought with a large enough effect; inconclusive means small, poorly fitted or top-dose-only effect, or another doubt; inactive means no such curve, though single readings can be large; an effect the other way counts as inactive or inconclusive. Unless noted, on the % scale 0 is the no-effect control and ±100 the full control effect; potency means the concentration at half of the fitted maximal effect.

SMILES	KB-V1 MDR tox	HT1080-NT tox	HT1080 IDH1KD tx	KB-3-1 cytotox
Cc1nc(SCC(=O)NCc2ccco2)c2c3c(sc2n1)CCCC3	?	-7%	?	?
COc1cc2c(cc1NC(=O)CCCCCN1C(=O)CCC1=O)oc1ccccc12	7.3µM*	-3%	-19%	i
CNC1=CC(=O)CC(c2ccccc2)C1 (configuration not stated)	i	-4%	-2%	i
O=C(COc1ccc(F)cc1)Nc1ccc(OCc2cc(=O)n3ccsc3n2)cc1	i	.	.	i
OC(COc1ccc(OCC(O)CN2CCCCC2)cc1)CN1CCCCC1 (configuration not stated)	i	-15%	-17%	?
CC(C)c1ccc(NC(=O)CSc2nnc(-c3ccccn3)n2C)cc1	5.2µM*	2%	13%	i
COc1ccc(-c2csc(NC(=O)CCn3cnc4ccccc4c3=O)n2)cc1OC	18µM*	-6%	-2%	i
Cc1ccc(S(=O)(=O)n2nc(C)cc2C)cc1	i	?	-8%	i
COC(=O)C(NC(=O)c1ccccc1Cl)(Nc1ncc(S(=O)(=O)c2ccc([N+](=O)[O-])cc2)s1)C(F)(F)F (configuration not stated)	13µM*	14%	0%	?
COc1ccc(OC)c(N/C=C/C(=C(C#N)C#N)N(C)C)c1	i	-27%	-19%	16µM*
Oc1ccc(C[C@H]2CN([C@@H](Cc3cccc(O)c3)CN3CCC[C@@H]3CN3C(=S)NC[C@@H]3Cc3ccccc3)C(=S)N2CC2CCCCC2)cc1	i	18µM*	23µM*	?
CCOc1ccc2[nH]c(=O)c(CN(Cc3ccco3)C(CC)c3nnnn3Cc3ccccc3)cc2c1 (configuration not stated)	?	-24%	?	?
CCCC1NC(=O)c2cc3ccccc3cc2-n2c1nc1cc(Cl)ccc1c2=O (configuration not stated)	12µM*	-2%	-2%	18µM*
Cc1ccc(S(=O)(=O)NCCC(=O)N2CCN(S(=O)(=O)c3ccccc3)CC2)cc1C	i	1%	-2%	i
Cc1ccc(OCC(=O)N(Cc2ccccc2)C(C)(C)C)c([N+](=O)[O-])n1	23µM*	-11%	-1%	i
Cc1ccc(NCc2nnc(SCC(=O)N3c4ccccc4Sc4ccccc43)o2)c(C)c1	6.5µM*	3%	-1%	i
O=C(Nc1cc(-c2nc3ccccc3o2)ccc1Cl)c1sc2c([N+](=O)[O-])cccc2c1Cl	i	.	.	i
CCOC(=O)c1c(-c2ccccc2)oc2ccc(O)c(CN3CCN(C)CC3)c12	21µM*	?	?	?
O=C(Cn1ncc2ccsc2c1=O)N1CCN(c2ccccc2)CC1	i	.	.	i
COc1ccc(CN([C@H](C)CO)S(=O)(=O)N(Cc2ccccc2)[C@H](CO)C(C)C)cc1	i	12%	8%	i
CCCN1C(=O)c2ccccc2NC1c1ccc(OC)c(COc2ccc([N+](=O)[O-])c(C)c2)c1 (configuration not stated)	i	.	.	i
O=C(c1ccc2nc[nH]c2c1)N1CCN(c2cccc(C(F)(F)F)c2)CC1	i	7%	-7%	i
Clc1ccc(CCNC(c2cccc(Cl)c2)c2nnc(-c3ccccc3)o2)cc1 (configuration not stated)	i	.	.	i
Cc1ccc(OCCOCCn2cnc3ccccc3c2=O)c([N+](=O)[O-])c1	?	7%	10%	i
CSc1cccc(NC(=O)COC(=O)C2(c3ccccc3)CC2)c1	18µM*	12%	13%	i
SMILES	KB-V1 MDR tox	HT1080-NT tox	HT1080 IDH1KD tx	KB-3-1 cytotox
COc1ccc(CCNC(=O)CCn2c(=O)c3ccccc3n(Cc3cc(C)ccc3C)c2=O)cc1OC	i	.	.	i
COC(=O)c1ccc(C)c(NC(=S)NCc2ccc(Cl)cc2)c1	23µM*	-5%	-3%	i
O=C(Nc1ccc(Br)cn1)c1ccc2nccnc2c1	16µM*	-1%	-4%	?
CC(C)CCNC(=O)Nc1ccc2c(c1)N(C)C(=O)CS2	21µM*	-5%	-13%	i
COCCNC(=O)C1(C)Cc2c(-c3ccc4c(c3)OCO4)ccnc2O1 (configuration not stated)	i	?	18µM*	?
CCOC(=O)c1ccccc1NS(=O)(=O)c1ccc(OCC)cc1	?	7.1µM*	2.2µM*	?
COc1cccc(Nc2c3c(nc4c(-c5ccccc5)c(C)nn24)CCC3)c1	18µM*	14%	-5%	?
Cn1nc(C(C)(C)C)cc1C(=O)NCc1cc(F)cc2c1OCOC2	?	?	10µM*	?
O=C(NCc1cccc(Cl)c1)NCc1noc2ccccc12	i	.	.	i
Brc1cccc[n+]1CCC[n+]1ccccc1Br	i	.	.	?
O=C(N/N=C/c1ccccc1OC(F)F)c1cc(-c2ccncc2)nc2ccccc12	i	?	2.1µM*	18µM*
CC(c1ccc(N(C)C)cc1)c1ccnc2ccccc12 (configuration not stated)	i	.	.	?
Cc1cccc(CSc2ncnc3c2cnn3Cc2ccccc2)c1	15µM*	6%	2%	?
Cc1cc2c(sc3ccccc32)c(C)n1	21µM*	10%	6%	?
COc1cccc(CNC(=O)C(NS(=O)(=O)c2ccc3c(c2)oc(=O)n3C)C(C)C)c1 (configuration not stated)	i	.	.	i
CN(C)CCN(C)Cc1c2ccccc2c(CN(C)CCN(C)C)c2ccccc12	i	?	21µM*	i
COc1ccc(/C=N/NC(=O)c2ccn[nH]2)cc1COc1ccc([N+](=O)[O-])c(C)c1	i	?	?	i
CCc1ccc(C(=O)Cn2ccsc2=N)cc1	18µM*	-13%	-4%	?
Cc1cc(NC(=O)c2ccc3c(c2)OCO3)ccc1NC(=O)c1ccco1	?	?	18µM*	?
COc1ccc(NC(=O)CN(C)C(C)C(=O)N2CCCCC2)cc1 (configuration not stated)	12µM*	?	8%	i
CCOc1ccc(CCNC(=O)c2ccc(C)c(S(=O)(=O)N3CCOCC3)c2)cc1OCC	21µM*	-2%	-3%	?
CCOC(=O)C1C(=O)OC(C)(C)C1C(C)C(=O)c1ccc(C)cc1 (configuration not stated)	15µM*	6%	-3%	i
COc1cccc(-c2csc(N3CCN(C(=S)Nc4ccccc4)CC3)n2)c1	i	22µM*	0%[9.24 µM]	i
COc1ccccc1/C=N/NC(=O)c1ccc(Br)cc1	i	1%	1%	i
Cc1nc2ccccc2n1/N=C/c1ccc([N+](=O)[O-])o1	i	13µM*	10µM*	i
